Assay [1] can be described thus: qHTS assay to identify small molecule antagonists of the vitamin D receptor (VDR) signaling pathway - cell viability counter screen (AID 743225). Note: % is set by controls: 0 for no effect and ±100 for the full control effect; nearly all actives have a fitted effect of over 50% in size. In short, it runs like this: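 Viability counter screen run in the same wells as the beta-lactamase reporter assay: HEK 293T VDR-UAS-bla cells, 16 h compound exposure at 37C with 3 nM (final) 1-alpha,25-dihydroxyvitamin D3. CellTiter-Glo luminescence, 30 min, room temperature.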

A short description of assay [2]: qHTS assay to identify small molecule agonists of the NFkB signaling pathway (AID 1159509; active = well fitted curve in the direction sought with a large enough effect in the signal ratio in the repeat runs, not every such curve was filed as active; the % refers to the signal ratio; note: series mostly up to about 61 µM; % is set by controls: 0 for no effect and ±100 for the full control effect). In short, it runs like this:
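Beta-lactamase reporter assay run in quantitative high-throughput format on an NF-kB-responsive ME-180 line, with 5 hr compound treatment and a FRET-based blue/green fluorescence readout.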

Assay [3] can be described thus: qHTS assay to identify small molecule agonists of the NFkB signaling pathway - cell viability counter screen (AID 1159515; calls by dose curve; note: series mostly up to about 61 µM; % is set by controls: 0 for no effect and ±100 for the full control effect; nearly all actives have a fitted effect of over 55% in size). In short, it runs like this: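 Plate 2,000 NFkB-bla ME-180 cells/well; incubate overnight. Add compounds, 5 hr at 37 C. Add FRET substrate, 1.5 hr RT. Add CellTiter-Glo, 30 min RT; read luminescence.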
Assay [4] in a line: qHTS assay to identify small molecule agonists of the endoplasmic reticulum stress response signaling pathway (AID 1159516; active = well fitted activation curve with a large enough effect in the signal ratio in the repeat runs, not every such curve was filed as active; the % refers to the signal ratio; note: % is set by controls: 0 for no effect and ±100 for the full control effect). In short, it runs like this: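 Beta-lactamase expression from the ER stress response element in HeLa reporter cells is quantified with the LiveBLAzer B/G FRET substrate, read at 405 nm excitation after 2 hr at room temperature, following 5 hr compound treatment at 37 C.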

The nature of assay [5]: qHTS assay to identify small molecule agonists of the endoplasmic reticulum stress response signaling pathway - cell viability counter screen (AID 1159517; calls by dose curve; note: series mostly up to about 61 µM; % is set by controls: 0 for no effect and ±100 for the full control effect; nearly all actives have a fitted effect of over 50% in size). In a few lines: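 After overnight attachment, ESRE-bla HeLa cells were treated with Tox21 library compounds for 5 hr. CellTiter-Glo luminescence, read 30 min post-addition at room temperature, reported viability.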
Assay [6] is described as follows: qHTS assay to identify small molecule antagonists of the retinoid-related orphan receptor gamma (ROR-gamma) signaling pathway - cell viability counter screen (AID 1159520). Note: % is set by controls: 0 for no effect and ±100 for the full control effect; nearly all actives have a fitted effect of over 50% in size. In a few lines:
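Cytotoxicity was read from cellular ATP (CellTiter-Glo luminescence) after 16 hr at 37 C with 1 uM doxycycline induction. The inducer was added 2 hr after compound transfer to Tet-on ROR gamma CHO cells.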

The target in assay [7] is Nuclear receptor ROR-gamma (Homo sapiens) (UniProt P51449). The assay is described as follows: qHTS assay to identify small molecule antagonists of the retinoid-related orphan receptor gamma (ROR-gamma) signaling pathway (AID 1159521; note: top concentration of the series differs between compounds; % is set by controls: 0 for no effect and ±100 for the full control effect; nearly all actives have a fitted effect of over 50% in size). In short, it runs like this: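 Luminescence readout (ONE-Glo, 30 min RT) after 16 h doxycycline induction; loss of signal scored as antagonism. CHO cells with TET-inducible RORγ and RORE-LUC reporter; compounds added 2 h before 1 uM final doxycycline.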

Assay [8] is described as follows: qHTS assay to identify small molecule agonists of the AP-1 signaling pathway (AID 1159526; calls by dose curve; note: % is set by controls: 0 for no effect and ±100 for the full control effect).
For assay [9], the target named is Retinoic acid receptor RXR-alpha (Homo sapiens) (UniProt P19793). The assay can be described thus: qHTS assay to identify small molecule agonists of the RXR signaling pathway (AID 1159527; calls by dose curve; note: nearly all actives have a fitted effect of over 35% in size; note: potency is the fitted concentration of half-maximal effect). In a few lines:
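Agonist mode; 9-cis retinoic acid positive control. HEK 293T UAS-bla reporter cells, 2% charcoal-stripped FBS, 16 hr compound exposure at 37 C/5% CO2. LiveBLAzer B/G FRET substrate 2 hr RT; ex 405, em 460/530 nm.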

Assay [10] is described as follows: qHTS assay to identify small molecule agonists of the RXR signaling pathway - cell viability counter screen (AID 1159529). In a few lines: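 Luminescence from CellTiter-Glo (30 min, RT) measured viability in the same wells as the beta-lactamase reporter readout. Cells: GeneBLAzer RXR-alpha HEK 293T, 2% charcoal-stripped FBS. Compound exposure 16 hr, 37 C.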
Assay [11] can be described thus: qHTS assay to identify small molecule antagonists of the retinoid acid receptor (RAR) signaling pathway - cell viability counter screen (AID 1159551). Note: % is set by controls: 0 for no effect and ±100 for the full control effect; nearly all actives have a fitted effect of over 35% in size. In short, it runs like this: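 Viability of C3RL4 cells is quantified from ATP by luminescence after 6 h treatment at 37 C with compounds and 1 uM retinol.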
The nature of assay [12]: qHTS assay to identify small molecule antagonists of the retinoic acid receptor (RAR) signaling pathway (AID 1159552). In a few lines: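 Luminescence from a RARE luciferase reporter in C3RL4 cells served as read-out. Cells received compounds together with 1 uM final retinol and incubated 6 hr at 37 C before detection reagent was added for 30 min at room temperature.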
Assay [13] in a line: qHTS assay to identify small molecule agonists of the retinoic acid receptor (RAR) signaling pathway (AID 1159553). Note: potency is the fitted concentration of half-maximal effect. In short, it runs like this: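 Compounds dissolved in DMSO were pinned onto C3RL4 cells seeded the previous day, and plates were held 6 hr at 37 C. RARE-driven luciferase output was then read by luminescence.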
Assay [14] can be described thus: qHTS assay to identify small molecule antagonists of the estrogen related receptor (ERR) signaling pathway from Tox21 library - cell viability counter screen (AID 1224834). Note: % is set by controls: 0 for no effect and ±100 for the full control effect; nearly all actives have a fitted effect of over 30% in size. In a few lines:
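In this quantitative HTS format, ERR cells receive compounds in DMSO and are incubated for 17.5 h at 37 C. Live-cell protease activity is then detected with CellTiter-Fluor.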

The nature of assay [15]: qHTS assay to identify small molecule agonists of the AP-1 signaling pathway - cell viability counter screen (AID 1159525; calls by dose curve; note: nearly all actives have a fitted effect of over 55% in size). In short, it runs like this:
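Intracellular ATP by Cell Titer Glo luminescence (30 min, RT) in the same ME-180 AP-1-bla wells after the 5 h compound exposure at 37 °C. Normalised to tetra n-octyl ammonium bromide and DMSO controls.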

The nature of assay [16]: qHTS assay to identify small molecule antagonists of the estrogen related receptor (ERR) signaling pathway (AID 1224819). In short, it runs like this: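 ERR reporter cells were plated at 2,000 cells/well and left 6 h at 37 C/5% CO2 before pin-tool transfer of compounds in DMSO. After 18 h at 37 C, One-Glo was added and luminescence was read 30 min later at room temperature.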

Assay [17] is described as follows: qHTS assay to identify small molecule agonists of the estrogen related receptor (ERR) signaling pathway (AID 1224820). Note: % is set by controls: 0 for no effect and ±100 for the full control effect. In a few lines:
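Following a 6 h settling period, 2,000 ERR cells per well receive DMSO-dissolved compounds by pin tool and incubate 18 h at 37 C; agonist activity is scored from One-Glo luminescence read 30 min post-addition.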

Assay [18] relates to estrogen-related receptor alpha (ERRalpha) with PGC-1alpha coactivator, human. The assay is described as follows: qHTS assay to identify small molecule antagonists of the estrogen related receptor signaling pathway with the pleiotropic PPARgamma coactivator (PGC) (AID 1224821; calls by dose curve). In a few lines:
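Screening used NTP's PGC/ERR cells, dosed via pin tool with compound in DMSO alongside positive and negative controls. After 18 h at 37 C, One-Glo reagent sat 30 min at room temperature before luminescence detection.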

Assay [19] in a line: qHTS assay to identify small molecule antagonists of the estrogen related receptor signaling pathway with the pleiotropic PPARgamma coactivator (PGC) cell viability counter screen (AID 1224822). In short, it runs like this:
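Viable cell signal (CellTiter-Fluor, 30 min, 37 C/5% CO2) was measured in PGC/ERR cells after a 17.5 h compound incubation.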

Assay [20] is described as follows: qHTS assay to identify small molecule agonists of the estrogen related receptor signaling pathway with the pleiotropic PPARgamma coactivator (PGC) (AID 1224823). Note: % is set by controls: 0 for no effect and ±100 for the full control effect. In a few lines: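 In this quantitative high-throughput screen, an 18 h, 37 C treatment of PGC/ERR cells with compounds in DMSO preceded a One-Glo luminescence read taken after 30 min at room temperature.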

The values that follow come from PubChem BioAssay (Tox21).

Results filed as inconclusive are left out. Values without a mark were called inactive. Active and inactive are the calls of the source. Unless noted, calls come from the whole dose curve; as a rule, active = well fitted curve in the direction sought with a large enough effect in the repeat runs; inconclusive = weak or mixed curves; inactive = no such curve, though single readings can be large; an effect the other way counts as inactive or inconclusive.

Sequence of Retinoic acid receptor RXR-alpha (Homo sapiens) (P19793 whole entry, looked up): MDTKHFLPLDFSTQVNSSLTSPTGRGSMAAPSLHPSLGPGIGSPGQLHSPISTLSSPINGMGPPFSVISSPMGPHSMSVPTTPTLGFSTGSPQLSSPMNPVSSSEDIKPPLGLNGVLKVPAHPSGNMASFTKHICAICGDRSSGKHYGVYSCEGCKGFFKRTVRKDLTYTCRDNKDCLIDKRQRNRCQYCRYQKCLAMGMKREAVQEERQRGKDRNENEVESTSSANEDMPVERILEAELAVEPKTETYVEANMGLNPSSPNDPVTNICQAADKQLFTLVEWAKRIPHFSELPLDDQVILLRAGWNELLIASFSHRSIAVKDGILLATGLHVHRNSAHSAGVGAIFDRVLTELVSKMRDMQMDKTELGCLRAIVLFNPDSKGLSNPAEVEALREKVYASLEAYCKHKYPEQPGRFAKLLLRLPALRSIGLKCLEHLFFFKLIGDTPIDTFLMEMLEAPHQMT

In the case of `CCOC(=O)C(Br)c1ccccc1` (stereo not given), the Potency entry in assay [1], in assay [6], in [7], in assay [8], in assay [9] and in [10] was “inactive” each time. The Potency entry in assay [12], in assay [13] and in assay [14] was “inactive” in each case. Also, the compound was classed as inactive in [2], in assay [3], in assay [4], in assay [5] and in assay [11].
With `NS(=O)(=O)c1cc(-c2nn[nH]n2)c(NCc2cccs2)cc1Cl`, the Potency result in assay [1], in assay [6], in assay [7], in [8], in assay [9] and in assay [10] was “inactive” in each case. Also, the call in [2], in assay [3], in [4], in assay [5] and in assay [11] was inactive.
Take `O=[N+]([O-])c1nccn1CO[C@@H](CO)[C@H](O)CO`: the Potency entry in assay [1], in [6], in assay [7], in assay [8], in [9] and in assay [10] was “inactive” throughout. Besides, the Potency result in assay [12], in assay [13] and in assay [14] was “inactive” each time. Further, the compound was classed as inactive in assay [2], in assay [3], in assay [4], in [5] and in assay [11].
Take `O=C(O)c1ccccc1Nc1cc(Cl)ccc1C(=O)O`: the outcome in assay [2], in assay [3], in [4] and in [5] was inactive. For the same compound, the activity, negative = cytotoxicity in [6] is -2.84% [at 19 µM]. Also, in [7], the activity change, negative = inhibition was -10.7% [at 19 µM]. Moreover, the activity change, negative = cytotoxicity in assay [11] was -3.95% [at 19 µM]. Moreover, the activity, negative = inhibition in [12] is -145% [at 19 µM]. Also, the viability change, negative = cytotoxic in assay [14] is -1.64% [at 19 µM].
Consider `O=C1CCCCC1C1CCCCC1` (stereo not given), for which the Potency entry in assay [1], in assay [6], in assay [7], in [8], in [9] and in assay [10] was “inactive” in each case. Besides, the Potency entry in assay [12], in assay [13] and in assay [14] was “inactive” each time. Besides, the compound was classed as inactive in assay [2], in [3], in assay [4], in assay [5] and in assay [11].
For `CCCCCCCCOC(=O)CCCCCCCCC(=O)OCCCCCCCC`, the Potency result in assay [1], in assay [6], in assay [7], in [8], in assay [10] and in assay [14] was “inactive” each time. Further, the compound was called inactive in assay [2], in assay [3], in assay [4], in assay [5] and in assay [11]. Moreover, in assay [9], the Potency is 9.77 µM (active).
Regarding `COc1ccccc1N1CCN(CCCNc2cc(=O)n(C)c(=O)n2C)CC1`, the Potency result in [1], in assay [6], in [8], in [9], in [10] and in assay [12] was “inactive” in each case. Besides, in [13], the Potency result is “inactive”. Besides, the call in assay [2], in assay [3], in assay [4], in assay [5], in [15] and in assay [11] was inactive. The result in [16], in assay [17], in assay [18], in [19] and in assay [20] was inactive.
Regarding `COc1ccc(S(=O)(=O)Nc2nnc(CC(C)C)s2)cc1`, the Potency result in assay [1], in assay [6], in assay [7], in [8], in assay [10] and in assay [12] was “inactive” throughout. Besides, the Potency result in [13] and in [14] was “inactive” throughout. In addition, the outcome in assay [2], in assay [3], in assay [4], in assay [5] and in assay [11] was inactive.
Take `CC(C)NC[C@@H](O)COc1cccc2ccccc12`: the Potency entry in assay [1], in assay [6], in assay [7], in [12] and in assay [14] was “inactive” throughout. Moreover, the outcome in [2], in assay [3], in assay [4], in [5] and in assay [11] was inactive.
As for `CCCCc1ccc2nc(NC(=O)OC)[nH]c2c1`, the Potency result in assay [1], in assay [6], in assay [7] and in assay [12] was “inactive” throughout. Besides, the compound was called inactive in assay [2], in assay [3], in assay [4], in assay [5] and in [11]. Also, the Potency in assay [13] was 8.41 µM (active).
